# According to PubChem BioAssay AID1745850 (National Center for Advancing Translational Sciences (NCATS), 2022):
# About 260 (12%) of roughly 2,100 compounds were called active. Roughly 58% stayed inconclusive and do not appear here. The call rests on the fitted dose curve; in most records, active means well fitted cell-killing curve with a large enough effect; inconclusive means small, poorly fitted or top-dose-only effect, or effect the other way; inactive means flat fitted curve, though single readings scatter. The list shows a part of the results. Entries that show only a call come without a potency.
# Experiment: Viability Counterscreen for Confirmatory qHTS for Inhibitors of ATXN expression; further: nearly all actives have a fitted effect of over 50% in size
# Settings: HEK-293 ATXN2-luc cells viability, CellTiter-Fluor, 24 h
# Text: PI: Daniel Scoles Ph.D. University of Utah School of Medicine, Salt Lake City, Utah MLPCN Grant: NS073009 Spinocerebellar ataxia type 2 (SCA2) is a multisystem neurodegenerative disease caused by a dominantly acting mutation leading to expansion of a polyQ domain in the ataxin-2 protein (ATXN2). SCA2 patients develop progressive ataxia and later lose function in other neuronal systems. Prominent parkinsonian signs develop in some patients. Like many neurodegenerative disorders, no symptomatic or disease-modifying treatments are known. The primary objective of the proposed research is to identify compounds inhibiting ATXN2 expression and to test them for efficacy in SCA2 mouse models. We have developed a cell-based assay paired with an in vivo mouse model using identical luciferase expression constructs. This approach takes advantage of an ATXN2-luciferase transgene, with the luciferase gene flanked by the upstream and downstream portions of the ATXN2 gene. Here we describe a 5-7 dose quantitative high thoroughput screen (qHTS) for compounds lowering ATXN2 expression. We screened the NIH Molecular Libraries Small Molecule Repository (MLSMR) and NCGC's mechanistically annotated (MIPE) and drug repurposing (NPC) collections of compounds for lowering expression of an ATXN2-luciferase reporter in HEK-293 cells. The assay is a multiplexed cell viability assay to ensure target reduction in the absence of cytotoxicity. Secondary qHTS assays included a CMV-luciferase reporter expressed in HEK-293 cells as well as a biochemical assay using recombinant luciferase to detect inhibitors of the reporter enzyme. Compounds that inhibit ATXN2 expression but is not cytotoxic were selected for confirmatory and secondary screens.
# PROTOCOL TABLE (as described by Inglese J, Shamu CE and Guy RK. 2007) SEQUENCE No. (e.g., 1, 2, 3, etc.); […] (e.g., Cells, Incubation, Reagent, etc.); VALUE; DESCRIPTION. 1; Cells; 4 uL; white, solid bottom, 1536-well Greiner assay plate. 2; Incubation; 2 hr; 37 degree C in 5% humidified CO2. 3; Compounds; 23 nL; Kalypsis pintool (Wako USA) equipped with a 1536-well pin head. 4; Incubation; 24 hr; 37 degree C in 5% humidified CO2. 5; Reagent; 1 uL; Gly-Phe-7-Amino-4-trifluoromethylcoumarin. 6; Incubation; 30 min; 37 degree C in 5% humidified CO2. 7; Detection; Fluorescence; ViewLux plate reader (PerkinElmer). 8; Reagent; 3 uL; SteadyGlo luciferase solution (Promega). 9; Incubation; 5 min; room temperature. 10; Detection; Luminescence; ViewLux plate reader (PerkinElmer). NOTES (numbers refer to Sequence numbers above) 1. S2 cells expressing ATXN2-luciferase reporter were suspended in phenol-red free DMEM and dispensed in assay plates using a Multidrop Combi dispenser (Thermo Fisher Scientific). Wells containing medium only were plated on each plate, and values were used to normalize (100% inhibition) in the luciferase and CellTiter-Fluor assays. 2. Assay plates were incubated. Evaporation was prevented by covering assay plates with metal lids containing holes to allow gas diffusion. 3. Compounds were added in a dose response manner with the final concentrations of 57, 11.4, 2.28, 0.46, 0.091, 0.018, 0.0037 uM. Vehicle-only plates, with DMSO being pin-transferred to columns 5-48, were inserted uniformly at the beginning and the end of each library to monitor and record any shifts in assay performance. 5. 125 uM Gly-Phe-7-Amino-4-trifluoromethylcoumarin (MP Biomedicals) working concentration was used at a final concentration of 25 uM. 7. To assess cell viability; the assay plates were read using the ViewLux high-throughput CCD imager (PerkinElmer), wherein single end-point fluorescence measurement was acquired (excitation 405/10; emission 540/25 nm). 8. Detection reagent SteadyGlo Luciferase (Promega) was added to the assay plate. 10. Luminescence is then measured on the ViewLux imager equipped with a clear emission filter using a 2 sec exposure. […]
# Potency means the concentration at half of the fitted maximal effect.
row,SMILES,Potency
1,CCCCCn1c(=O)c(C(=O)NCc2ccccn2)c(O)c2ccccc21,inactive
2,C=CCCC[C@@H]1OC(=O)CNC(=O)C([C@@H](C)CC)NC(=O)[C@@H]2CCCN2C(=O)C([C@@H](C)CC)OC(=O)[C@H](Cc2ccccc2)N(C)C(=O)[C@H](C(C)C)NC(=O)C1(C)C (stereo partly drawn),3.16 µM (active)
3,Cc1cccc(-n2c(/C=C/c3ccc([N+](=O)[O-])o3)nc3ccccc3c2=O)c1,7.08 µM (active)
4,Cc1c2ccncc2c(C)c2c1[nH]c1ccccc12,22.4 µM (active)
5,CCn1c(O)c(/C=N/NC(=O)c2ccccc2)c(=O)n(CC)c1=S,inactive
6,CC(=O)OC1(C)CC(C)C(=O)C(C(O)CC2CC(=O)NC(=O)C2)C1 (stereo not drawn),inactive
7,O=C(Nc1ccc(OC(=O)N2CCCCC2)cc1)N1CCOCC1,inactive
8,CC(=NCCc1c[nH]c2ccccc12)c1c(O)n(Cc2ccccc2)c(=O)[nH]c1=O,inactive
9,COc1ccc(CCNCc2ccc(F)cc2)cc1OC,inactive
10,CCC(C)N1C(=O)/C(=C\c2cnc(N(C)C)nc2)C(=O)NC1=S (stereo not drawn),inactive
11,O=C1NC(=O)N(CCc2ccc(F)cc2)C(=O)/C1=C/C=C/c1ccccc1,11.2 µM (active)
12,CCOC(=O)[C@]12Cc3ccsc3[C@H]1N(Cc1ccccc1)C(=O)c1ccccc12,inactive
13,COc1cccc2c1C(=O)c1c(O)c3c(c(O)c1C2=O)CC(O)(C(C)=NO)CC3OC1CC(N)C(O)C(C)O1 (stereo not drawn),17.8 µM (active)
14,CC(C)(C)n1nnnc1C(CCc1ccccc1)N1CCC(n2c(=O)[nH]c3ccccc32)CC1 (stereo not drawn),22.4 µM (active)
15,C[C@]12CC[C@H](O)C[C@H]1CC[C@@H]1C2CC[C@]2(C)[C@@H](C3=CC(=O)OC3)[C@@H](O)C[C@]12O (stereo partly drawn),inactive
16,COC(=O)c1nc(-c2ccc3c(n2)C(=O)C(N)=C(OC)C3=O)c(N)c(-c2ccc(OC)c(OC)c2O)c1C,15.8 µM (active)
17,CCCCCCC(=O)N/N=C/c1c(O)n(CCCC)c(=S)[nH]c1=O,inactive
18,O=c1[nH]c2ccccc2n1C1CCN(C(CCc2ccccc2)c2nnnn2C2CCCC2)CC1 (stereo not drawn),22.4 µM (active)
19,COC(=O)C(O)(c1ccc(NC(=S)NC(=O)c2ccc(Cl)cc2Cl)c(C)c1)C(F)(F)F (stereo not drawn),inactive

row,SMILES,Potency
1,CC[C@@]1(O)C(=O)OCc2c1cc1n(c2=O)Cc2cc3c(NC(=O)CN)cccc3nc2-1,inactive
2,c1ccc2sc(N3CCNCC3)nc2c1,inactive
3,N#Cc1c(Br)n(C2OC(CO)C(O)C2O)c2ncnc(N)c12 (stereo not drawn),inactive
4,CCC1(OC(=O)CN)C(=O)OCc2c1cc1n(c2=O)Cc2cc3ccccc3nc2-1 (stereo not drawn),inactive
5,CC(C)CCNC(=O)c1c(N)n(Cc2ccc3c(c2)OCO3)c2nc3ccccc3nc12,inactive
6,N#Cc1cn(C2OC(CO)C(O)C2O)c2ncnc(N)c12 (stereo not drawn),inactive
7,CCCCCn1c(NC(=O)c2ccco2)c(C(=O)OCC)c2nc3ccccc3nc21,28.2 µM (active)
8,C#CCCC[C@@H]1OC(=O)CNC(=O)C([C@@H](C)CC)NC(=O)[C@@H]2CCCN2C(=O)C([C@@H](C)CC)OC(=O)[C@H](Cc2ccccc2)N(C)C(=O)[C@H](C(C)C)NC(=O)C1(C)C (stereo partly drawn),22.4 µM (active)
9,COc1ccc(N=Cc2c(O)n(-c3ccc(C)cc3)c(=O)[nH]c2=O)cc1,inactive
10,COC1C(O)C(C)OC(OC2C(Oc3cccc4c(O)c5c(=O)oc6ccc(C)c7c(=O)oc(c34)c5c67)OC(C)C(O)C2O)C1O (stereo not drawn),inactive
11,CN1C2CCC1/C(=C/c1ccccn1)C(=O)/C2=C\c1ccccn1,1.26 µM (active)
12,CCOC(=O)c1c(N)n(CCN2CCCCC2)c2nc3ccccc3nc12,inactive
13,C1=NCCc2c1[nH]c1ccccc21,inactive
14,CSCCC(c1nnnn1-c1c(C)cccc1C)N1CCC2(CC1)C(=O)NCN2c1ccccc1 (stereo not drawn),31.6 µM (active)
15,NC(Cc1ccc(Cl)cc1)c1csc(Nc2ccccn2)n1 (stereo not drawn),25.1 µM (active)
16,Cc1ccc(/C=C2\C(=O)NC(=S)N(c3ccccc3F)C2=O)s1,8.91 µM (active)
17,O=[N+]([O-])c1oc2ccc3ccccc3c2c1CCO,28.2 µM (active)
18,Cc1cccc(C)c1-n1nnnc1C(c1cc2ccccc2o1)N1CCC(n2c(=O)[nH]c3ccccc32)CC1 (stereo not drawn),8.91 µM (active)
19,O=C(NN=Cc1ccc(N(CCCl)CCCl)cc1)c1cc(=O)[nH]c(=O)[nH]1,inactive
